The source of these data is PubChem BioAssay (NCI).

What all share (assay): NCI-60 one-dose screen, 48 h (100 = growth as untreated, 0 = no growth, -100 = all killed)
Settings in all cases: 10 µM

Assay [1] concerns HCT-15 colon.
Assay [2] has as its system HT29 colon.
Assay [3] concerns SNB-75 CNS.
Assay [4] concerns SNB-19 CNS.
For assay [5], the system named is U251 CNS.
The test system of assay [6] is PC-3 prostate.
For assay [7], the system named is SK-MEL-5 melanoma.
Assay [8] concerns UACC-62 melanoma.
Assay [9] relates to LOX IMVI melanoma.
Assay [10] concerns SK-MEL-28 melanoma.
Assay [11] deals with SK-MEL-2 melanoma.
Assay [12] has as its system SN12C renal.
For assay [13], the system named is UO-31 renal.
Assay [14] concerns TK-10 renal.
The subject of assay [15] is ACHN renal.
Assay [16] deals with CAKI-1 renal.
For assay [17], the system named is A498 renal.
In assay [18] the test system is CCRF-CEM leukemia.
In assay [19] the test system is MOLT-4 leukemia.

Each structure is given as a SMILES string. The panel holds about 83,000 compounds, 20% with a hit somewhere; the sample as a whole holds those more often.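 Activity criterion: percent growth below 10, measured after cells in 96-well plates were exposed to a single compound concentration for 48 hours.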 Values without a mark were called inactive. Active and inactive are the calls of the source.

Consider `COc1ccc(CCc2nc3cc(-c4c(C)noc4C)ccc3n2CCN2CCOCC2)cc1`, for which the growth was 52.8% in [1]; 12.8% in [2]; 27.8% in assay [3]; 48.9% in [4]; 17% in assay [5]; 11.8% in assay [6]. The growth is -0.324% (active) in assay [7]; 20% in assay [8]; 50.2% in assay [9]; 33.6% in assay [10]; 49.6% in [11]; 31.2% in [12]. Moreover, the growth in assay [13] was 4.71% (active); in [14] it was 24%; in assay [15] it was -0.152% (active); in assay [16] it was 57.2%; in assay [17], 58.6%; in assay [18], 42.7%. Further, the growth in [19] was 73%.

Turning to `COc1cc2nc(Sc3sc(N)nc3C)n(-c3ccc(Oc4ccccc4)cc3)c(=O)c2cc1OC`, the growth was 79.9% in assay [1]; 75% in assay [2]; 86.7% in assay [3]; 105% in [4]; 87.6% in assay [5]; 65.2% in assay [6]. The growth in assay [7] was 76.8%; in [8] it was 81.4%; in [9], 78.3%; in assay [10], 97.9%; in assay [11] it was 107%; in assay [12], 79.7%. Also, the growth in assay [13] is 76.1%; in assay [14], 98.1%; in assay [15], 81.5%; in assay [16] it was 94.1%; in assay [17], 82.1%; in assay [18], 64.5%. The growth in [19] was 54%.

Turning to `N#Cc1cnc2ccc(NCc3cnc[nH]3)cc2c1Nc1ccc(F)c(Cl)c1`, the growth in assay [1] is 88.4%; in [2], 82%; in assay [3], 86.4%; in assay [4] it was 76.8%; in assay [5], 58.8%; in [6], 70.1%. Also, the growth in assay [7] is 87.5%; in [8], 83%; in assay [9], 58.2%; in assay [10], 98%; in assay [11], 32.5%; in assay [12] it was 46.5%. Moreover, the growth in assay [13] was 51.5%; in [14], 11.8%; in assay [15], 24.6%; in assay [16], 43.6%; in assay [17] it was 52.4%; in assay [18], 71.3%. In addition, in assay [19], the growth was 79.6%.

Take `CCN1CCN(c2nc(NNC(=O)c3cccc(OC)c3)nc(N3CCN(C(c4ccccc4)c4ccccc4)CC3)n2)CC1`: the growth in assay [1] is 15.4%; in assay [2], 9.36% (active); in [3], 61.9%; in [4], 78.1%; in assay [5], 41.8%; in assay [6], 41.9%. Moreover, the growth in assay [7] was 53.5%; in assay [8], 73.5%; in assay [9] it was 7.34% (active); in assay [10], 63.2%; in assay [11] it was 75%; in assay [12], 61%. In addition, the growth in assay [13] is 27.5%; in [14] it was 79.7%; in assay [15], 56.1%; in assay [16], 42.2%; in assay [17], 75.3%; in [18], 48.9%. For the same compound, the growth in assay [19] was 23.8%.

As to `COC(=O)C1(C(=O)OC)C2C(=O)C3C(C21)C3(C(=O)OC(C)(C)C)C(=O)OC(C)(C)C` (stereo unspecified), the growth is 108% in [1]; 112% in assay [2]; 88.5% in assay [3]; 110% in assay [4]; 104% in assay [5]; 90.2% in assay [6]. In addition, the growth is 100% in [7]; 112% in assay [8]; 103% in [9]; 107% in assay [10]; 127% in assay [11]; 107% in assay [12]. For the same compound, the growth in assay [13] is 85.4%; in [14] it was 128%; in assay [15], 102%; in assay [16], 90%; in assay [17], 108%; in [18] it was 102%. For the same compound, the growth in [19] was 105%.

On to `c1ccc(COCC[P+](c2ccccc2)(c2ccccc2)c2ccccc2)cc1`, for which the growth is 71.9% in [1]; 1.21% (active) in [2]; -5.5% (active) in assay [3]; 9.79% (active) in [4]; 5.43% (active) in [5]; -4.87% (active) in assay [6]. The growth in [7] is -72% (active); in assay [8], 2.32% (active); in assay [9], -32.2% (active); in assay [10], 14.6%; in assay [11], -14.8% (active); in assay [12] it was 5.38% (active). Also, the growth is 46.9% in assay [13]; 8.09% (active) in [14]; 45.2% in assay [15]; 59.9% in [16]; -2.41% (active) in assay [17]; 2.79% (active) in [18]. For the same compound, the growth in assay [19] is -10.1% (active).

As for `COc1ccc2c(=O)cc(C(Cl)(Cl)Cl)oc2c1`, the growth in assay [1] was 5.59% (active); in assay [2], -41.8% (active); in assay [3], -78.3% (active); in [4], 1.99% (active); in assay [5], -0.183% (active); in assay [6] it was -37% (active). Further, the growth in [7] was -91.9% (active); in assay [8], -73.2% (active); in assay [9] it was -15.5% (active); in assay [10] it was -82.7% (active); in [11], -75.2% (active); in assay [12], 2.57% (active). The growth in assay [13] was -19.3% (active); in assay [14] it was -20.4% (active); in assay [15] it was 10.6%; in assay [16], -14.5% (active); in assay [17], -68.5% (active); in [18], -21.2% (active). Further, the growth in assay [19] is -23.9% (active).

Consider `CN(C)CCCN(Cc1ccccc1O)C(=S)Nc1ccc(Cl)cc1`, for which the growth is 93% in [1]; 106% in [2]; 79.5% in assay [3]; 94.7% in assay [4]; 101% in [5]; 93.8% in [6]. In addition, the growth in assay [7] was 91.3%; in assay [8] it was 108%; in assay [9], 98.4%; in assay [10], 109%; in assay [11], 112%; in [12], 98.2%. In addition, the growth in assay [13] is 78.8%; in assay [14], 104%; in assay [15], 95%; in assay [16] it was 99.7%; in assay [17], 77.5%; in assay [18], 109%. Besides, the growth in assay [19] is 106%.

Take `NCCNc1ccc2cc(-c3nc4ccccc4[nH]3)c(=O)oc2c1`: the growth in assay [1] is 79.4%; in [2], 108%; in [3] it was 85.1%; in assay [4], 105%; in assay [5], 94.9%; in [6] it was 79.7%. For the same compound, the growth in assay [7] is 93.5%; in assay [8], 87.4%; in assay [9], 85%; in assay [10] it was 93.7%; in [11], 106%; in [12], 92.2%. The growth is 81.7% in [13]; 128% in assay [14]; 95.8% in [15]; 96.3% in [16]; 94.7% in [17]; 81.9% in [18]. In assay [19], the growth was 88.4%.
